PubChem BioAssay AID1159580 (chemical genetic matrix, 2015)
“And” between values parts separate entries of the source, which are not always exact repeats. Equal values may be shown once. The whole screen tested about 5,500 compounds, of which about 2,000 (36%) were called active. Inconclusive results (about 18%) are left out. No stated cut-off is given here; in the data, active means normalized growth mostly below about 0.91 (no sharp cut-off); inconclusive means no clear call, values can overlap the other calls; inactive means mostly above about 0.92. The list shows a part of the results.

Assay: chemical genetic growth profiling, strain panel (AID 1159580);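 further: tested at 20 µM; growth read once vehicle control cultures reached saturation at 30 °C; 1 = growth at the plate median or of vehicle wells; lower values mean less growth of the strain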
Details: S. cerevisiae deletion strains, growth OD

Measured: normalized growth

COc1cc2c(cc1OC)C1Cc3ccc(OC)c(OC)c3CN1CC2 (stereo unspecified)
inactive: locus YAL021C, strain ccr4, active compounds read low 0.983 | locus YAL026C, strain drs2, active compounds read low 0.972 | locus YAL030W, strain snc1, active compounds read low 0.983 | locus YBL061C, strain skt5, active compounds read low 0.976 | locus YBR009C, strain hhf1, active compounds read low 0.972 | locus YBR021W, strain FUR4, active compounds read low 0.981 | locus YBR023C, strain chs3, active compounds read low 0.968 | locus YBR171W, strain sec66, active compounds read low 0.965 | locus YBR229C, strain ROT2, active compounds read low 0.985 | locus YBR231C, strain swc5, active compounds read low 0.983 | locus YBR279W, strain paf1, active compounds read low 0.983 | locus YCL011C, strain gbp2, active compounds read low 0.985 | locus YCL016C, strain dcc1, active compounds read low 0.999 | locus YCL029C, strain bik1, active compounds read low 0.998 | locus YCL061C, strain MRC1, active compounds read low 0.983 | locus YCL069W, strain vba3, active compounds read low 0.955 | locus YCR088W, strain abp1, active compounds read low 0.979 | locus YDL005C, strain med2, active compounds read low 0.974 | locus YDL035C, strain GPR1, active compounds read low 1 | locus YDL040C, strain nat1, active compounds read low 0.987 | locus YDL074C, strain BRE1, active compounds read low 0.989 | locus YDL101C, strain DUN1, active compounds read low 1 | locus YDL134C, strain PPH21, active compounds read low 1.03 | locus YDL185W, strain tfp1, active compounds read low 0.984 | locus YDL192W, strain arf1, active compounds read low 0.991 | locus YDR001C, strain nth1, active compounds read low 0.984 | locus YDR069C, strain doa4, active compounds read low 0.972 | locus YDR101C, strain arx1, active compounds read low 0.988 | locus YDR137W, strain rgp1, active compounds read low 0.967 | locus YDR159W, strain sac3, active compounds read low 0.972 | locus YDR162C, strain NBP2, active compounds read low 1.06 | locus YDR195W, strain ref2 0.955 | locus YDR297W, strain sur2, active compounds read low 0.975 | locus YDR318W, strain mcm21, active compounds read low 1 | locus YDR334W, strain swr1, active compounds read low 0.965 | locus YDR335W, strain msn5, active compounds read low 0.97 | locus YDR388W, active compounds read low 0.985 | locus YDR392W, strain spt3, active compounds read low 0.982 | locus YDR502C, strain sam2, active compounds read low 1 | locus YEL003W, strain gim4, active compounds read low 0.978 | locus YEL037C, strain rad23, active compounds read low 0.982 | locus YEL061C, strain CIN8 (second series), active compounds read low 0.95 | locus YEL061C, strain CIN8, active compounds read low 1.02 | locus YER015W, strain faa2, active compounds read low 0.984 | locus YER016W, strain bim1, active compounds read low 0.97 | locus YER110C, active compounds read low 0.982 | locus YER111C, strain swi4, active compounds read low 0.973 | locus YER155C, strain BEM2 (second series), active compounds read low 0.972 | locus YER155C, strain BEM2, active compounds read low 0.988 | locus YER167W, strain BCK2, active compounds read low 0.998 | locus YFR010W, strain ubp6, active compounds read low 0.96 | locus YGL078C, strain dbp3, active compounds read low 0.985 | locus YGL086W, strain mad1, active compounds read low 0.955 | locus YGL167C, strain pmr1, active compounds read low 0.978 | locus YGL173C, strain kem1, active compounds read low 0.987 | locus YGL227W, strain vid30, active compounds read low 0.979 | locus YGL240W, strain doc1, active compounds read low 0.973 | locus YGL248W, strain PDE1, active compounds read low 1.03 | locus YGL253W, strain hxk2, active compounds read low 0.97 | locus YGR135W, strain pre9, active compounds read low 1.01 | locus YGR252W, strain gcn5, active compounds read low 1.01 | locus YHR013C, strain ard1, active compounds read low 0.977 | locus YHR027C, strain rpn1, active compounds read low 1 | locus YHR030C, strain SLT2, active compounds read low 0.996 and 0.965 | locus YHR079C, strain IRE1 (second series), active compounds read low 0.995 | locus YHR079C, strain IRE1, active compounds read low 0.979 | locus YHR094C, strain hxt1, active compounds read low 0.978 | locus YHR129C, strain ARP1, active compounds read low 1 | locus YHR142W, strain chs7, active compounds read low 0.976 | locus YHR200W, strain rpn10, active compounds read low 0.992 | locus YIL066C, strain RNR3, active compounds read low 1.02 | locus YIL073C, strain SPO22, active compounds read low 1.05 | locus YIL125W, strain kgd1, active compounds read low 1 | locus YIR030C, strain dcg1, active compounds read low 0.987 | locus YJL092W, strain hpr5, active compounds read low 0.952 | locus YJL095W, strain BCK1 (second series), active compounds read low 0.975 | locus YJL095W, strain BCK1, active compounds read low 1.04 and 0.988 | locus YJL115W, strain asf1, active compounds read low 0.967 | locus YJL129C, strain trk1, active compounds read low 0.956 | locus YJL134W, strain LCB3, active compounds read low 0.983 | locus YJL154C, strain vps35, active compounds read low 0.981 | locus YJL164C, strain tpk1, active compounds read low 0.99 | locus YJL166W, strain qcr8, active compounds read low 0.99 | locus YJL168C, strain set2, active compounds read low 0.989 | locus YJL187C, strain SWE1 (second series), active compounds read low 1.01 | locus YJR043C, strain POL32, active compounds read low 1.01
